Among the data in PubChem BioAssay (Tox21) are Potency values, retold here.

Assay [1] can be described thus: cAMP Responsive Elements (CRE) small molecule antagonists, cell-based qHTS assay: qHTS cell viability counter screen (AID 2060913). Note: nearly all actives have a fitted effect of over 40% in size. An outline of the steps:
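Cytotoxicity counter screen multiplexed with the CRE-bla antagonist read: HEK293T cells in DMEM with dialyzed FBS and 25 mM HEPES were treated 3 hrs under 0.25 uM final NKH477, then viability measured by CellTiter-Glo luminescence.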

Assay [2] is described as follows: cAMP Responsive Elements (CRE) small molecule agonists, cell-based qHTS assay: qHTS cell viability counter screen (AID 2060914).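 Note: viability read after 3 h of compound exposure; nearly all actives have a fitted effect of over 50% in size.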 The gist of the method: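 CRE-bla HEK 293T cells, plated 18 h at 37 °C, were exposed to compounds for 3 h at 37 °C/5% CO2. Viability was then measured in the same wells by CellTiter-Glo luminescence after 30 min at room temperature.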

Records with an inconclusive call do not appear. A call without a number means that no potency is given here. Calls of active or inactive are those of the source. Calls come from the whole dose curve; as a rule, active = well fitted cell-killing curve with a large enough effect in the repeat runs; inconclusive = weak or mixed curves, or effect the other way; inactive = flat fitted curve, though single readings scatter.

In the case of `COc1ccc(/C=N/NC(=O)c2ccncc2)cc1OC`, the Potency result in assay [1] and in assay [2] was “inactive” throughout.
With `CCCCOC(=O)C(C)O` (centres undefined), the Potency entry in assay [1] and in assay [2] was “inactive” in each case.
As for `CCCCCCCCCCCCCCCC`, the Potency entry in assay [1] and in assay [2] was “inactive” each time.
As to `ClCCl`, the Potency result in assay [1] and in assay [2] was “inactive” in each case.
Turning to `CC(CC=O)CC(C)(C)C` (centres undefined), the Potency entry in assay [1] and in assay [2] was “inactive” each time.
Turning to `COc1ccc2nc(SCc3ncc(C)c(OC)c3C)[nH]c2c1`, the Potency entry in assay [1] and in assay [2] was “inactive” throughout.
On to `CCCCCCCC/C=C\CCCCCCCC(=O)OC[C@@H](O)[C@H]1OC[C@H](O)[C@H]1O`, for which the Potency result in assay [1] and in assay [2] was “inactive” in each case.
With `CC(c1cc2ccccc2s1)N(O)C(N)=O` (centres undefined), the Potency entry in assay [1] and in assay [2] was “inactive” in each case.
Consider `CC1(C)NC(=O)N(c2ccc([N+](=O)[O-])c(C(F)(F)F)c2)C1=O`, for which the Potency result in assay [1] and in assay [2] was “inactive” throughout.
For `CN1Cc2c(N)cccc2C(c2ccccc2)C1` (centres undefined), the Potency entry in assay [1] and in assay [2] was “inactive” each time.
Turning to `O=S1(=O)CC=CC1`, the Potency result in assay [1] and in assay [2] was “inactive” in each case.
With `Cc1cccc(C)c1OCC(=O)N[C@@H](Cc1ccccc1)[C@@H](O)C[C@H](Cc1ccccc1)NC(=O)[C@H](C(C)C)N1CCCNC1=O`, the Potency result in assay [1] and in assay [2] was “inactive” throughout.
On to `O=C(O)CCC(=O)c1ccc(-c2ccccc2)cc1`, for which the Potency entry in assay [1] and in assay [2] was “inactive” throughout.
Take `N#Cc1ccc(C(=O)O)cc1`: the Potency result in assay [1] and in assay [2] was “inactive” in each case.
Regarding `COC(=O)/C=C\C(=O)O`, the Potency result in assay [1] and in assay [2] was “inactive” throughout.
As to `CCCCNc1ccc(C(=O)OCCN(C)C)cc1`, the Potency entry in assay [1] and in assay [2] was “inactive” in each case.
For the compound `COc1cc(OC)nc(O[C@H](C(=O)O)C(OC)(c2ccccc2)c2ccccc2)n1`, the Potency result in assay [1] and in assay [2] was “inactive” throughout.
Regarding `COC(=O)Nc1ccc(Cl)c(Cl)c1`, the Potency entry in assay [1] and in assay [2] was “inactive” each time.
For `Cc1cc(C2CCCCC2)n(O)c(=O)c1`, the Potency entry in assay [1] and in assay [2] was “inactive” throughout.
As to `Cn1cccc1`, the Potency result in assay [1] and in assay [2] was “inactive” throughout.
Turning to `CC(=O)C1=C(C)[C@@H]2C[C@@]3(C1)[C@H](C)CC[C@H]3C2(C)C`, the Potency result in assay [1] and in assay [2] was “inactive” each time.
For `N[C@@H](Cc1c[nH]c2ccc(O)cc12)C(=O)O`, the Potency entry in assay [1] and in assay [2] was “inactive” throughout.
As to `O=c1[nH][nH]c(=O)c2cc([N+](=O)[O-])ccc12`, the Potency entry in assay [1] and in assay [2] was “inactive” throughout.
As to `CN[C@H]1CC[C@@H](c2ccc(Cl)c(Cl)c2)c2ccc(S(N)(=O)=O)cc21`, the Potency entry in assay [1] and in assay [2] was “inactive” throughout.
Take `C=CC(C)C#N` (centres undefined): the Potency result in assay [1] and in assay [2] was “inactive” each time.
Consider `O=c1c(-c2ccc(O)cc2)coc2cc(O)ccc12`, for which the Potency result in assay [1] and in assay [2] was “inactive” in each case.
As for `CC[N+](CC)(CCNC(=O)C(=O)NCC[N+](CC)(CC)Cc1ccccc1Cl)Cc1ccccc1Cl`, the Potency result in assay [1] and in assay [2] was “inactive” throughout.
As to `CC(C)SCc1ccco1`, the Potency entry in assay [1] and in assay [2] was “inactive” each time.
Take `CCO[C@@H]1O[C@H](C(COCc2ccccc2)OCc2ccccc2)[C@H](OCc2ccccc2)[C@H]1O` (some centres undefined): the Potency entry in assay [1] and in assay [2] was “inactive” each time.
Consider `O=C(c1ccc2c(c1)C(=O)OC2=O)c1ccc2c(c1)C(=O)OC2=O`, for which the Potency entry in assay [1] and in assay [2] was “inactive” in each case.
Regarding `CCCCc1ccc2cccc(S(=O)(=O)O)c2c1`, the Potency result in assay [1] and in assay [2] was “inactive” throughout.
`CCN(CC)CCCN(c1ccccc1)C1Cc2ccccc2C1`: the Potency result in assay [1] and in assay [2] was “inactive” each time.
Regarding `Cc1c(C)n(Cc2ccccc2)c2ccc(C(=O)OCCN(C)C)cc12`, the Potency entry in assay [1] and in assay [2] was “inactive” throughout.
In the case of `CN(C)Cc1cc(C(C)(C)C)c(O)c(C(C)(C)C)c1`, the Potency result in assay [1] and in assay [2] was “inactive” in each case.
Regarding `CCOC(=O)NNc1nncc2ccccc12`, the Potency entry in assay [1] and in assay [2] was “inactive” in each case.
With `OCCSc1ccccc1`, the Potency entry in assay [1] and in assay [2] was “inactive” each time.
On to `COc1cc(C(=O)NS(=O)(=O)c2ccccc2C)ccc1Cc1cn(C)c2ccc(NC(=O)OC3CCCC3)cc12`, for which the Potency entry in assay [1] and in assay [2] was “inactive” in each case.
On to `c1ccc2sc(SN(C3CCCCC3)C3CCCCC3)nc2c1`, for which the Potency entry in assay [1] and in assay [2] was “inactive” each time.
Turning to `CCc1cccc(C)c1`, the Potency entry in assay [1] and in assay [2] was “inactive” each time.
Take `CC(COCC(C)OC(=O)c1ccccc1)OC(=O)c1ccccc1` (centres undefined): the Potency entry in assay [1] and in assay [2] was “inactive” each time.
For the compound `CC(C)C(=O)OCCc1ccccc1`, the Potency result in assay [1] and in assay [2] was “inactive” each time.
As to `Oc1ccc(O)cc1`, the Potency entry in assay [1] and in assay [2] was “inactive” in each case.
`O=CC1CC=CCC1` (centres undefined): the Potency entry in assay [1] and in assay [2] was “inactive” each time.
For `CCC1COC(=O)O1` (centres undefined), the Potency result in assay [1] and in assay [2] was “inactive” each time.
Consider `C#CCN(C)Cc1ccccc1`, for which the Potency entry in assay [1] and in assay [2] was “inactive” each time.
As for `Clc1ccc2c(c1)C(N1CCNCC1)=Nc1ccccc1O2`, the Potency entry in assay [1] and in assay [2] was “inactive” each time.
For `C[C@@H]1C[C@H]2[C@@H]3CCC4=CC(=O)C=C[C@]4(C)[C@@]3(F)[C@@H](O)C[C@]2(C)[C@@]1(O)C(=O)COC(=O)c1ccncc1`, the Potency result in assay [1] and in assay [2] was “inactive” in each case.
Consider `O=[N+]([O-])c1cccc(Cl)c1`, for which the Potency entry in assay [1] and in assay [2] was “inactive” in each case.
With `O=C(O)P(=O)(O)O`, the Potency result in assay [1] and in assay [2] was “inactive” in each case.
For `Clc1ccc(Cl)c(Cl)c1Cl`, the Potency result in assay [1] and in assay [2] was “inactive” each time.
On to `O=C(CC(=O)c1ccccc1)c1ccccc1`, for which the Potency entry in assay [1] and in assay [2] was “inactive” throughout.
With `CC(C)(C)C1=CC(=O)C(C(C)(C)C)=CC1=O`, the Potency result in assay [1] and in assay [2] was “inactive” throughout.
